Active and inactive are the calls of the source. Rule for the calls: active = hit-call score of the fitted dose curve at least 0.9, where 1 is the maximum; inactive = score below 0.9.
Experiments:
[1] = ATG_EGR_CIS: Attagene CIS-FACTORIAL HepG2 Assay for human Early Growth Response 1 (EGR1) (AID 2282938); details: HepG2 Attagene CIS-FACTORIAL EGR reporter mRNA; actives raise or lower the signal
Procedure, shortened: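 HepG2 cells transiently transfected with cis-element-driven multiplexed reporter units, dosed for 24 h. EGR1-element reporter mRNA quantified by RT-PCR, 6-FAM labelling, HpaI digestion and capillary electrophoresis; bidirectional fit versus DMSO.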

[2] = ATG_M_19_CIS: Attagene CIS-FACTORIAL HepG2 Assay for M19 Transcription Factor (Internal Marker) (AID 2282939); details: HepG2 Attagene CIS-FACTORIAL M19 internal marker reporter; actives raise or lower the signal
Procedure, shortened: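 Signals come from fluorescence of labelled reporter-specific PCR fragments resolved by capillary electrophoresis, following 24 h treatment of HepG2 cells transfected with cis-promoter reporter units; activity was fitted in both directions relative to DMSO.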

[3] = ATG_ERE_CIS: Attagene CIS-FACTORIAL HepG2 Assay for Estrogen Response Element (ERE) (AID 2282940); details: HepG2 ERE cis-reporter, Attagene RNA transcript; actives raise or lower the signal
Procedure, shortened: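 Fluorescence of capillary-separated, FAM-labelled reporter cDNA fragments indicates reporter mRNA levels in HepG2 cells exposed to chemicals for 24 h. Transient transfection with cis-regulated units; data fitted in both directions against DMSO.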

[4] = ATG_Ets_CIS: Attagene CIS-FACTORIAL HepG2 Assay for human Erythroblast Transformation Specific (ETS) (AID 2282941); details: HepG2 ETS cis-reporter transcription, actives raise or lower the signal
Procedure, shortened: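 Cis-regulated reporter mRNA induction in HepG2 (transient transfection), 24 h exposure, RT-PCR plus capillary electrophoresis detection; DMSO serves as negative control and baseline.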

[5] = target: Hepatocyte nuclear factor 3-beta (Homo sapiens) (UniProt Q9Y261); assay: ATG_FoxA2_CIS: Attagene CIS-FACTORIAL HepG2 Assay for human Forkhead box A2 (FOXA2) (AID 2282942); details: HepG2 cis-reporter transcription factor activity, 24 h; actives raise or lower the signal
Procedure, shortened: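 HepG2 transiently transfected with a multiplexed cis-promoter reporter library read endogenous FOXA2 activity. After 24 h compound exposure, reporter mRNA was quantified by RT-PCR, HpaI digestion and capillary electrophoresis. Bidirectional fit against DMSO.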

[6] = ATG_FoxO_CIS: Attagene CIS-FACTORIAL HepG2 Assay for human Forkhead box O (FoxO) (AID 2282943); details: HepG2 Attagene cis-reporter, FoxO element, mRNA; actives raise or lower the signal
Procedure, shortened: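 HepG2 cells transiently transfected with cis-promoter-driven multiple reporter transcription units; 24 h after chemical dosing, reporter mRNA quantified by RT-PCR, fluorescent primer extension, HpaI digestion and capillary electrophoresis. Bidirectional fitting versus DMSO baseline.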

[7] = ATG_GATA_CIS: Attagene CIS-FACTORIAL HepG2 Assay for human GATA Binding Protein (AID 2282944); details: HepG2 GATA cis-element reporter, Attagene multiplex mRNA; actives raise or lower the signal
Procedure, shortened: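 After transfecting HepG2 cells with multiple cis-regulated reporter units, chemicals are dosed for 24 h; isolated RNA undergoes RT-PCR and fluorescent labeling before capillary electrophoresis, with activity expressed against DMSO.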

[8] = ATG_GLI_CIS: Attagene CIS-FACTORIAL HepG2 Assay for human Zinc Finger Protein GLI1 (AID 2282945); details: HepG2, Attagene cis-factorial reporter mRNA, GLI element; actives raise or lower the signal
Procedure, shortened: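 HepG2 cells transiently transfected with cis-promoter multiplexed reporter units report endogenous transcription factor activity. After 24 h chemical exposure, reporter mRNA was quantified by RT-PCR, 6-FAM labelling, HpaI digestion and capillary electrophoresis, with bidirectional fitting against DMSO.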

[9] = target: Bile acid receptor (Homo sapiens) (UniProt Q96RI1); assay: ATG_IR1_CIS: Attagene CIS-FACTORIAL HepG2 Assay for human Nuclear Receptor Subfamily 1 Group H Member 4 (NR1H4), IR1 submotif (AID 2282946); details: IR1 reporter transcription, actives raise or lower the signal
Procedure, shortened: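 Readout: reporter transcript levels by RT-PCR with fluorescent capillary electrophoresis, from HepG2 cells transiently transfected with multiplexed cis-regulated reporters and dosed 24 h. Gain- or loss-of-signal fitted versus DMSO negative control.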

[10] = ATG_GRE_CIS: Attagene CIS-FACTORIAL HepG2 Assay for human Glucocorticoid Response Elements (GRE) (AID 2282947); details: HepG2 GRE cis-reporter, Attagene multiplex mRNA; actives raise or lower the signal
Procedure, shortened: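 HepG2, transient cis-reporter transfection, 24 h. Reporter mRNA: RT-PCR then CE, fluorescence. Fit both directions vs DMSO.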

Measured: AC50

Hepatocyte nuclear factor 3-beta (Homo sapiens), sequence (Q9Y261 whole entry, looked up): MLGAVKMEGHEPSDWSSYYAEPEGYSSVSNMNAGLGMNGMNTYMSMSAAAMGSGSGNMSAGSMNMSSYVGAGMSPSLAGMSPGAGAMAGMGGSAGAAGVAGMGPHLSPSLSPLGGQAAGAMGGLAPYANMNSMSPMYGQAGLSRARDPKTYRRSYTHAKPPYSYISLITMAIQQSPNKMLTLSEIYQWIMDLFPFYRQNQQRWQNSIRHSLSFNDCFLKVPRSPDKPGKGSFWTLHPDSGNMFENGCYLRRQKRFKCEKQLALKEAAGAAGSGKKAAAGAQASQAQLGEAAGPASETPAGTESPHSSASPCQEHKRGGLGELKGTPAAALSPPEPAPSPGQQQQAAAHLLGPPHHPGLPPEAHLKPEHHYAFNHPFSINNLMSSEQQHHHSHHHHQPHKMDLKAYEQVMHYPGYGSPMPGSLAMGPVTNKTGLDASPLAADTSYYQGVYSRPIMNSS
Bile acid receptor (Homo sapiens), sequence (Q96RI1 whole entry, looked up): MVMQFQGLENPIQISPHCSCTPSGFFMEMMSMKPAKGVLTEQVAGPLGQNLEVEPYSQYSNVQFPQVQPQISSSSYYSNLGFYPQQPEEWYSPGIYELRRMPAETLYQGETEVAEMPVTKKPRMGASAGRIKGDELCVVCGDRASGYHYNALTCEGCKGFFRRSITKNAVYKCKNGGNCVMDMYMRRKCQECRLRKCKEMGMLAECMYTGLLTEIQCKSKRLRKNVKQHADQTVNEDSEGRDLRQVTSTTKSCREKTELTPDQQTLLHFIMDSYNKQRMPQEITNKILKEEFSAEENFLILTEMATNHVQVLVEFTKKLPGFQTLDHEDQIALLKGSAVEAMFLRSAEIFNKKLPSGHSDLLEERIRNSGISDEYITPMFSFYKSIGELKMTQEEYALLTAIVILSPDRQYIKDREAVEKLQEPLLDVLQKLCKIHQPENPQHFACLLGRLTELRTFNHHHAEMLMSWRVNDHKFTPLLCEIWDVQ

N#Cc1cccnc1
inactive: all assays above

O=C1C=CC(=O)c2ccccc21
not listed: [10]
inactive: all other assays above

[Cl][Sn]([c]1ccccc1)([c]1ccccc1)[c]1ccccc1
active: [1] 0.257 µM | [3] 0.014 µM | [6] 0.308 µM | [7] 1.2 µM | [8] 0.221 µM
inactive: [2] | [4] | [5] | [9] | [10]

O=C=Nc1ccc(Cl)cc1
active: [6] 162 µM
not listed: [9] | [10]
inactive: all other assays above

c1ccc(-c2cccc(-c3ccccc3)c2)cc1
active: [3] 26.4 µM
not listed: [10]
inactive: all other assays above

Cc1cc(C(F)(C(F)(F)F)C(F)(F)F)ccc1NC(=O)c1cccc(I)c1C(=O)NC(C)(C)CS(C)(=O)=O
inactive: all assays above

OC(Cc1ccccc1Cl)(Cn1cncn1)C1(Cl)CC1 (centres undefined)
active: [1] 47.6 µM
not listed: [10]
inactive: all other assays above

O=C(NC(=O)c1c(F)cccc1F)Nc1ccc(Cl)cc1
not listed: [10]
inactive: all other assays above

COCC(=O)N(c1c(C)cccc1C)[C@H](C)C(=O)OC
not listed: [10]
inactive: all other assays above

C=CCc1ccccc1O
active: [3] 29.2 µM
not listed: [10]
inactive: all other assays above

OC(Cc1ccccc1Cl)(Cn1[nH]cnc1=S)C1(Cl)CC1 (centres undefined)
active: [2] 64.6 µM | [3] 7.38 µM
inactive: all other assays above

CC(=Cc1ccccc1)[N+](=O)[O-]
active: [6] 11.1 µM | [7] 16.8 µM | [8] 20.1 µM | [9] 5.55 µM
inactive: all other assays above

Nc1c(Oc2ccccc2)cc(O)c2c1C(=O)c1ccccc1C2=O
inactive: all assays above

Cc1ccc2nc3sc(=O)sc3nc2c1
inactive: [1] | [2] | [3] | [8]
active: [4] 45.9 µM | [5] 11.9 µM | [6] 6.07 µM | [7] 29.9 µM | [9] 25 µM | [10] 41.1 µM

CCOCn1c(-c2ccc(Cl)cc2)c(C#N)c(Br)c1C(F)(F)F
active: [1] 1.83 µM | [4] 60.1 µM | [8] 157 µM | [9] 38.3 µM | [10] 38.1 µM
inactive: [2] | [3] | [5] | [6] | [7]

O=C(O)COc1ccc(Cl)cc1
not listed: [9]
inactive: all other assays above

C=CCCl
not listed: [7] | [9] | [10]
inactive: all other assays above

C=C(C)[C@@H]1CC=C(C=O)CC1
not listed: [7] | [10]
inactive: all other assays above

C[N+](C)(C)Cc1ccccc1
inactive: all assays above

N#CCC#N
not listed: [9]
inactive: all other assays above

CC(C)=CC1C(C(=O)OCc2cccc(Oc3ccccc3)c2)C1(C)C (centres undefined)
active: [3] 100 µM
not listed: [7] | [10]
inactive: all other assays above

C#CCO
not listed: [9]
inactive: all other assays above

CCOc1ccc(N)cc1
not listed: [7]
inactive: all other assays above

Cc1cc(-c2cc(C)c(N)c(C)c2)cc(C)c1N
not listed: [9]
inactive: all other assays above

CCCCC(CC)COC(=O)Cl (centres undefined)
inactive: all assays above

Cc1c([N+](=O)[O-])c(C)c([N+](=O)[O-])c(C(C)(C)C)c1[N+](=O)[O-]
active: [3] 23.7 µM
not listed: [9]
inactive: all other assays above

Reference: PubChem BioAssay (EPA / NIEHS)
